Bioassay records (PubChem)
GASC-1 inh – human JMJD2C demethylase inhibition. GST-JMJD2C(1-420) H3K9me3 demethylation, DELFIA europium. AID 2099. inhibition, % at 2.35 µM. actives 0.069% (n = 330,000);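 active = more than half of a compound's replicate wells show inhibition beyond 50%, single wells judged on their own value; inconclusive = some, but no more than half, of replicates pass 50% inhibition; inactive = no replicate passes 50% inhibition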;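 also: signal counts dimethyl H3K9 product captured on neutravidin plate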
Target sequence (Q9H3R0 1-420 limits assumed): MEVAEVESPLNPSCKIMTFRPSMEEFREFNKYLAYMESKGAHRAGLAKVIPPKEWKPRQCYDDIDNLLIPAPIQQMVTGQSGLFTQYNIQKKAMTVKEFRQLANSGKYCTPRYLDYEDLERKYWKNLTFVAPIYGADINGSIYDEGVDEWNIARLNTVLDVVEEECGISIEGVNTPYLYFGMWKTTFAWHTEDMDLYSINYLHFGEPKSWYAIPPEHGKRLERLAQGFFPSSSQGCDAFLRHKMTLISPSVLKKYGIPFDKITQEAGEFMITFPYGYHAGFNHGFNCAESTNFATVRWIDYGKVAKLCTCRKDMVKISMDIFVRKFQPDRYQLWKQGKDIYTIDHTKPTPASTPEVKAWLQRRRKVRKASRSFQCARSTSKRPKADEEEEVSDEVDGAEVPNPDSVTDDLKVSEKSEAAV
PP5 primary – PP5 (human) phosphatase inhibition; P53041; purified PP5c, OMFP substrate fluorescence; inhibition, % at 6.7 µM; actives 0.18% (n = 320,000); AID 1987;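 active = inhibition above the campaign's mean inhibition across all tested compounds plus 3 SD, cut at about 9.5% in these data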
KLK7 zymogen act – proKLK7 (human) activation, primary screen; actives 0.9% (n = 370,000); P49862; AID 652039; activation, % at 7 µM; purified proKLK7, EDANS-DABCYL substrate fluorescence; 100% is mature enzyme control, 0% vehicle;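 active = activation above the mean of all tested compounds plus 3 SD, computed per campaign excluding outliers beyond control limits, cut at about 13% in these data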
Target sequence (P49862 whole entry, looked up): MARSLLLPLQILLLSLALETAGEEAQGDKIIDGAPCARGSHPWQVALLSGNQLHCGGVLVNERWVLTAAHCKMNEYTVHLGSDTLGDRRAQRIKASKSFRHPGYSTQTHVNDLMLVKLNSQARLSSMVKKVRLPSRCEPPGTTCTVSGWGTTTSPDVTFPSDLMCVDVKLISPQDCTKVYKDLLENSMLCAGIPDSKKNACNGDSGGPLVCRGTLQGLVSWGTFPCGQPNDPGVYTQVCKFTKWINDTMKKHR
PP1 inh – PP1-alpha (human) inhibition in PP5 counter-screen | P62136 | purified PP1alpha, OMFP fluorescence | inhibition, % at 6.7 µM | actives 0.9% (n = 320,000) | AID 2235;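 active = inhibition above the mean inhibition of all tested compounds plus 3 SD, computed separately for each screening campaign, cut at about 15% in these data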
PG9 Ab binder – small molecules binding HIV-1 gp120 antibody PG9; AID 624416; actives 0.43% (n = 360,000); inhibition, % at 6.7 µM; TR-FRET gp120-PG9 antibody binding; in the data active = inhibition above about 8.5%
NR1D1 modulator – modulates human Rev-erb alpha binding to DNA. actives 0.79% (n = 370,000). P20393. activity, % at 10 µM. Rev-erbα–FITC-DNA binding, fluorescence polarization, 90 min. AID 1259318;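 active = activity above about 14%, limit read from the data; passing the limit was not always enough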
KLK7 act conf – confirmation of human kallikrein-7 zymogen activators. shares compounds with KLK7 zymogen act. purified proKLK7, EDANS-DABCYL substrate fluorescence; scaled: vehicle 0, mature enzyme 100. activation, % at 7 µM. actives 68% (n = 3,200). AID 686949;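 active = activation, as change over the incubation, above the mean of all tested compounds plus 3 SD, cut at about 13% in these data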
EDANS interfere – counter-screen for kallikrein-7 activators: EDANS-DABCYL optical interference; shares compounds with KLK7 zymogen act; EDANS-DABCYL substrate fluorescence interference, no enzyme, 4 h; solvent 0%, active enzyme control 100%; activation, % at 7 µM; actives 80% (n = 3,200); AID 686952;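 active = activation above the all-compound mean plus 3 SD, ignoring values outside control-based bounds, cut at about 4.8% in these data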;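 also: value is the 4 h activation minus the activation read at time zero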
K7 EDANS ctr – EDANS fluorescence interference in dose response, no enzyme; shares compounds with KLK7 zymogen act; EDANS-DABCYL peptide fluorescence interference; EC50, µM; actives 20% (n = 250);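 active = compounds that raise the fluorescence signal in this interference counterscreen, with EC50 at or below 10 µM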;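 also: intact quenched peptide substrate alone read at 355 nm excitation and 520 nm emission; signal is fluorescence gain from T0 to T4 after four hours at room temperature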
Numbers stand for hits; – = inactive; ? = inconclusive; · = no result shown. Sampled rows, rich in hits. Any-hit rate of the full collection: about 2.8%.

SMILES	GASC-1 inh	PP5 primary	KLK7 zymogen act	PP1 inh	PG9 Ab binder	NR1D1 modulator	KLK7 act conf	EDANS interfere	others
Cc1ccc2nc(-c3cccc(Br)c3)c(Cc3ccccc3C(F)(F)F)n2c1	·	·	–	·	–	–	·	·
O=C(CCc1n[nH]c(=O)[nH]c1=O)Nc1cccc([N+](=O)[O-])c1	–	–	16	–	–	–	–	–
Cc1ccc2nc(-c3ccccc3N)[nH]c2c1	–	–	68	–	–	–	–	–
O=C(Nc1ccc(NC(=O)c2cccs2)cc1)c1cccs1	–	–	14	–	–	–	30	22	K7 EDANS ctr=–
COc1ccc(C2=NC(C)(C)Cc3cc(OC)c(OC)cc32)cc1	–	–	22	–	–	–	–	7.1
CN1CCC(NC(=O)Nc2cccc(C(F)(F)F)c2)CC1	–	–	–	–	–	–	·	·
O=C(Nc1ccc(C(F)(F)F)cc1)OC1CC2CC1[C@H]1CCCCN1[C@H]2Cc1ccccc1 (some centres undefined)	·	·	–	·	·	–	·	·
CN(C)CCCNC(=O)C[C@H]1C[C@H](C(=O)N2CCOCC2)[C@@]2(C)c3[nH]c4cc(-c5ccco5)ccc4c3CCN2C1=O	·	·	54	·	–	–	56	57
O=S(=O)(Nc1cccc(-c2cn3cccnc3n2)c1)c1ccc(Cl)cc1	–	–	28	–	–	–	–	6.4
CCC(C(=O)Nc1ccccc1N1CCCC1)c1cccc(Cl)c1 (centres undefined)	·	·	–	·	·	–	·	·
Cc1c(NC(=O)NC(=O)c2ccc(F)cc2)c(=O)n(-c2ccccc2)n1C	–	–	–	–	–	–	·	·
Nc1ccc2nc3c(c(Cl)c2c1)CCCC3	–	–	14	–	–	–	–	–
CCOc1cc2c(C#N)c(N3CCOCC3)nc(N)c2c(N)n1	–	–	16	–	–	–	69	66
Cc1cc(=O)oc2cc(NC(=S)NCc3ccccn3)ccc12	–	–	58	–	–	–	38	46
CN(C)c1ccc(C2C3C(=O)N(c4ccc(C(=O)O)cc4)C(=O)C3ON2c2ccccc2)cc1 (centres undefined)	–	–	63	–	–	–	–	–
COc1cccc(-c2ccc(CC[C@H]3O[C@H]4CC[C@H](CO)O[C@H]4C[C@H]3NS(C)(=O)=O)cc2)c1	·	·	–	·	·	–	·	·
COc1ccc(/C=C/c2c(-c3ccc(OC)cc3)sc3ccc(N4CCOCC4)cc23)cc1	–	–	·	–	·	·	·	·
CC(C)NC[C@@H](O)c1ccc(O)c(O)c1	–	–	33	–	–	–	51	49
CCOC(=O)CC1(CC(=O)OCC)NC(=O)c2c(C)sc(C(=O)OCC)c2N1	–	–	13	–	–	–	–	4.3
COc1ccc(NC(=S)NNC(=O)c2cccs2)cc1	–	–	21	–	–	–	–	8.5
CNC(=S)N/N=C/c1c(C(=O)OC)cnn1-c1ccc(Cl)cc1	·	·	·	·	·	–	·	·
Cc1ccc(S(=O)(=O)N(CC(=O)NC2CCC(C)CC2)c2cc(C)cc(C)c2)cc1 (centres undefined)	·	·	–	·	·	–	·	·
COc1cccc(C2C(C#N)=C(C)NC3=C2C(=O)CC(C)(C)C3)c1 (centres undefined)	?	–	25	–	–	–	18	34
Cc1cc(Nc2cccc(F)c2)nc(-c2ccccc2O)n1	–	–	197	–	–	–	13	–	K7 EDANS ctr=–
COc1ccccc1OCCSc1nc2ccccc2c(=O)[nH]1	–	–	–	–	–	–	·	·
SMILES	GASC-1 inh	PP5 primary	KLK7 zymogen act	PP1 inh	PG9 Ab binder	NR1D1 modulator	KLK7 act conf	EDANS interfere	others
C#CCOCCOCCOCCNc1nc(N2CCN(C(=O)CCCCCCCCCCNC(=O)[C@@H](CCC(=O)O)n3cc(CCCCCN)nn3)CC2)nc(N2CCN(C(=O)CCCCCCCCCCNC(=O)[C@@H](CCC(=O)O)n3cc(CCCCCN)nn3)CC2)n1	·	–	–	–	–	–	·	·
COc1cc2[nH]c(Cl)c([N+](=O)[O-])c2cc1OC	–	–	58	–	–	–	–	5.9
Cc1cc(NCCCn2ccnc2)n2c(nc3ccccc32)c1C#N	–	–	17	–	–	–	54	72
CCN(CC)Cc1c(O)ccc2c(=O)c(-c3ccccc3Cl)coc12	–	–	40	–	–	–	67	62
COC(=O)c1c(NC(=O)c2ccc(C(=O)c3ccccc3)cc2)sc2c1CC(C)(C)NC2(C)C	·	·	–	·	–	–	·	·
COC(=O)[C@]12CCCCC=C1N(Cc1ccc(OC)cc1)C(=O)[C@@H]2CC(=O)NCCCN1CCCC1=O	·	·	–	·	·	–	·	·
COc1ccc(C2Nc3ccccc3C(=O)N2NS(C)(=O)=O)cc1OC (centres undefined)	?	–	59	–	–	–	22	13	K7 EDANS ctr=–
COC(=O)[C@@]12CCCCC=C1N(CCc1ccc(Cl)cc1)C(=O)[C@H]2CC(=O)NCCCCc1ccccc1	·	·	–	·	·	–	·	·
Cc1ccc(O)c(C(=O)c2cnn(C(=O)Cc3csc(C)n3)c2)c1	·	–	20	–	–	–	54	53
CCCCn1c(N)c(N(CCOC)C(=O)COC(=O)c2ccccc2NCCO)c(=O)[nH]c1=O	·	·	36	·	–	–	19	22
Clc1c2c(nc3ccccc13)CCC2	–	–	–	–	–	–	·	·
Cc1cc(NCCN2CCCCC2)n2c(nc3ccccc32)c1C#N	–	·	·	·	·	·	·	·
Cc1ccccc1/C=N\NC(=O)c1ccc(Cn2cccn2)o1	–	–	–	–	–	–	·	·
CNc1cncc(-c2ccc(F)cc2F)n1	·	·	14	·	–	–	20	50
Cc1nn(-c2ccccc2)c2nc(N)c(C(N)=O)cc12	–	–	14	–	–	–	15	17
COc1ccc(CC(=O)N2CCN(C(=O)c3ccc4nc(C)n(C5CCCC5)c4c3)CC2)cc1	·	·	–	·	·	–	·	·
Oc1ccc2c(c1)OCC1(O)Cc3cc(O)c(O)cc3C21 (centres undefined)	·	·	16	·	–	–	58	57
NC(=O)c1ccc(-c2ncc(-c3ccccc3)o2)cc1	–	–	69	–	–	–	59	62
CCN(C(=O)[C@@H](C1CC1)[C@@H](O)c1ccc(Cl)cc1)c1ccccc1	·	·	–	·	·	–	·	·
COCCn1c(C)cc(/C=C(\C#N)C(=O)OCC(=O)Nc2ccc(S(N)(=O)=O)cc2)c1C	·	·	14	·	–	–	–	–
CCC1Cc2c(nc(N)c3c(N)nc(N4CCOCC4)c(C#N)c23)O1 (centres undefined)	–	–	19	–	–	–	–	–
CNc1cncc(-c2ccc(OC)cc2)n1	·	·	25	·	–	–	49	41	K7 EDANS ctr=–
CCOC(CCNC(=O)c1cc(-c2cccs2)nc2ccccc12)OCC	–	–	32	–	–	–	–	9.8
CC(/C=N\NC(=O)CSc1nnc(-c2ccc(Br)cc2)n1-c1ccccc1)=C\c1ccco1	·	·	–	·	·	–	·	·
O=C(Nc1ccccc1C(F)(F)F)O[C@@H]1CC[C@@]23CCCN2C(=O)CCC[C@H]3C1	·	·	·	·	·	–	·	·
Nc1nc2c(ncn2[C@@H]2O[C@H](C(=O)N[C@H](Cc3ccccc3)C(=O)NCc3ccc4c(c3)OCO4)[C@@H](O)[C@H]2O)c(=O)[nH]1	·	·	–	·	–	–	·	·
COC(=O)[C@@]12CCCCC3=C1N(CCC3)C(=O)[C@H]2CC(=O)NCCC(C)C	·	·	–	·	·	–	·	·
